Tests used:
Type in all cases: functional
[1] = target: Solute carrier family 2, facilitated glucose transporter member 1 (Homo sapiens) (UniProt P11166); assay: ST_JUDE_LEISH: Cytotoxicity at 2uM final concentration against transgenic Leishmania Mexicana promastigotes LmGLUT1 that are glucose transport deficient and complemented with the human glucose transporter GLUT1. Activity is measured by DNA content using SYBR green in vitro
[2] = target: Hexose transporter 1 (Plasmodium falciparum) (UniProt O97467); assay: ST_JUDE_LEISH: Cytotoxicity at 2uM final concentration against transgenic Leishmania Mexicana promastigotes LmPfHT that are glucose transport deficient and complemented with the Plasmodium falciparum hexose transporter. Activity is measured by DNA content using SYBR green in vitro
[3] = target: Glucose transporter (Leishmania mexicana) (UniProt O61059); assay: ST_JUDE_LEISH: Cytotoxicity at 2uM final concentration against transgenic Leishmania Mexicana promastigotes LmGT2 that are glucose transport deficient and complemented with the L. Mexicana glucose transporter 2. Activity is measured by DNA content using SYBR green in vitro

Solute carrier family 2, facilitated glucose transporter member 1 (Homo sapiens), sequence (P11166 whole entry): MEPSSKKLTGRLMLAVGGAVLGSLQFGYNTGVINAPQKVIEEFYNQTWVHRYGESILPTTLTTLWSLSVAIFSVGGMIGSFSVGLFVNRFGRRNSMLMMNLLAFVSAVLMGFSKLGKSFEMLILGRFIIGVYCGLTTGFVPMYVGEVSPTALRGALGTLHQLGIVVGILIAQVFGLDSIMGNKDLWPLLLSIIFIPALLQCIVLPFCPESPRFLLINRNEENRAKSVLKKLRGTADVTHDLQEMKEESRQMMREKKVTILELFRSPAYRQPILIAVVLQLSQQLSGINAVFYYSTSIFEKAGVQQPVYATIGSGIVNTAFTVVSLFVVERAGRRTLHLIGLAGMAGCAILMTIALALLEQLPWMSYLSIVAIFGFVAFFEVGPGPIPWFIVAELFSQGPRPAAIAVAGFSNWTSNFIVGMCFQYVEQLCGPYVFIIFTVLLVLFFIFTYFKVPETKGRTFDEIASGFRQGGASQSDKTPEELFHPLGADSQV

SMILES | inhibition [1] [%] | inhibition [2] [%] | inhibition [3] [%]
Nc1ccc(-c2ccc(NC(=O)Nc3ccccc3)cc2)cn1 | 2.95 | 2.5 | 3.08
Nc1ncc(-c2ccsc2)c2ccc(-c3ccc4cn[nH]c4c3)cc12 | 3.11 | 1.38 | 5.29
COc1ccccc1C1CCN(C2CCC(NC(=O)c3ccc4[nH]c(-c5ccc(C)cc5)nc4c3)CC2)CC1 (stereo unspecified) | 1.55 | 3.38 | 2.37
Oc1c(C(Nc2nc3ccccc3s2)c2ccc(OC(F)F)cc2)ccc2cccnc12 (stereo unspecified) | 4.38 | 0.37 | -1.77
N#Cc1cccc(NC(=O)Nc2ccc(-c3csc(-c4nc5ccccc5[nH]4)c3)cc2)c1 | 7.99 | 9.33 | 3.91
Cc1cc(N[C@@H](CC(C)C)C(=O)NCc2cccs2)nc(NCCc2ccc(F)cc2)n1 | 0.98 | -0.43 | 0.13
COc1ccc(Cc2c(Cl)nc3nc(N)nc(N)c3c2C)cc1 | 7.37 | 7.06 | 8.71
COc1ccccc1N1CCN(Cc2c(NC(C)=O)sc(C)c2C)CC1 | 0.73 | 0.56 | 1.44
COc1ccc(C2CCN(CCCCNC(=O)c3ccc(NC(=O)c4ccc(Cl)cc4)cc3)CC2)c(C)c1 | -0.79 | -0.57 | -2.18
CN(CCCNCc1cccc2ccccc12)CCCNCc1cccc2ccccc12 | 1.31 | 0.53 | 1.98
C=CCN(c1nc(NC)nc(NCc2c(OC)cccc2OC)n1)C1CCCC1 | 5.12 | 3.87 | 1.88
Cc1cccc2c3c([nH]c12)C1(CCN(CCc2ccccc2)CC1)NC(C(=O)NCc1ccccc1)C3 (stereo unspecified) | 4.58 | 5.51 | 0.71
COc1ccc(-c2cc(C(=O)N[C@@H](Cc3ccccc3)C(=O)NCCN3CCCCC3)ccc2O)cc1 | 5.18 | 2.26 | 4.04
CCCCCN1CCC(CNS(=O)(=O)c2ccc(C(=O)Nc3cccc(C(F)(F)F)c3)cc2)CC1 | 0.47 | 0.02 | -0.33
Cc1cccc(Cl)c1S(=O)(=O)Nc1cccc(CCN2CCC(N3CCCCC3)CC2)c1 | -0.03 | -0.24 | -2.34
Cc1noc(C)c1-c1ccc2c(Nc3nccc4ccccc34)c(C(N)=O)cnc2c1 | 103 | 89.7 | 102

SMILES | inhibition [1] [%] | inhibition [2] [%] | inhibition [3] [%]
CCCCOP(=O)(OCCCC)C(=Cc1ccc(O)c2ccccc12)P(=O)(OCCCC)OCCCC | 5.02 | 4.67 | 5.24
CCCCN(CCCC)/C(=N/C(=N)NCc1ccc(Cl)c(Cl)c1)NCCCCCCN/C(=N\C(=N)NCc1ccc(Cl)c(Cl)c1)N(CCCC)CCCC | -0.73 | -0.52 | -0.96
CC(C)[C@H](NC(=O)c1ccc(O)c(-c2ccc(Cl)c(Cl)c2)c1)C(=O)NC1CCCCCC1 | 0.48 | 0.52 | -4.76
Fc1ccc(Nc2ccnc3cc(-c4cccc(CNCCN5CCOCC5)c4)ccc23)c(Cl)c1 | 2.04 | 2.83 | 2.84
Cc1nc(C)c(CC(=O)Nc2cccc(-c3cccc(-c4nc5cc(C(F)(F)F)ccc5[nH]4)c3)c2)s1 | 2.61 | 2.61 | 1.2
NC(=O)C1CCN(Cc2cccc(-c3cccc(-c4nc5cc(C(F)(F)F)ccc5[nH]4)c3)c2)CC1 | 13.1 | 11.4 | 10.3
CCC(C)NC(=O)Nc1ccc(-c2cccc(-c3nc4cc(C(F)(F)F)ccc4[nH]3)c2)cc1 (stereo unspecified) | 9.64 | 8.86 | 4.56
N#Cc1cc([N+](=O)[O-])ccc1-n1nc(-c2cccc(Cl)c2)n(CC2CCCO2)c1=S (stereo unspecified) | 2.07 | 1.3 | -4.52
Cc1cccc(CNc2nc(C)cc(N[C@@H](CC(C)C)C(=O)NCc3cccc(F)c3)n2)c1 | 4.53 | 3.4 | -0.42
CC1CN(c2ccc(NC(=O)c3cccs3)cc2)CCN1Cc1cccc(F)c1 (stereo unspecified) | -0.49 | -0.85 | 3.41
CCNc1cc(C(=O)N[C@@H](Cc2ccccc2)[C@H](O)CNCCc2cc(OC)cc(OC)c2)cc(N2CCCCS2(=O)=O)c1 | 7.06 | 4.2 | 10
CCC(=O)N1CCc2cc(Br)cc(S(=O)(=O)N3CC(C)CC(C)C3)c21 (stereo unspecified) | 5.05 | 3.54 | 3.73
Fc1ccccc1COc1ccc(Nc2ncnc3ccc(I)cc23)cc1Cl | 18.2 | 9.09 | 4.67
CN1CCC(N(Cc2ccc(N3CCN(Cc4c[nH]c5ccc(Cl)cc45)CC3)nc2)C2CC2)CC1 | 9.81 | 4.81 | 10.7
O=C1OC2(CN1CC1CCN(Cc3ccc(-n4ccnc4)cc3)C1)c1ccccc1-c1ccccc12 (stereo unspecified) | 4.6 | 5.24 | 2.86
FC(F)(F)c1ccc2[nH]c(-c3ccc(-c4cccc(CNCC5CCCO5)c4)s3)nc2c1 (stereo unspecified) | 0.73 | 2.27 | 2.21
